Laboratory results from PMC4336329 (PLoS ONE, 2015).
The campaign covered roughly 310,000 compounds. About 14,000 (4.5%) showed an effect of 50% or more. Effects have a minus sign here. Shown is part of a subset that was picked to be rich in strong results.

What follows are compounds tested against human ether-à-go-go-related gene (hERG) potassium channel (human, UniProt Q12809) (assay: primary screen, population patch clamp on CHO cells stably expressing hERG; higher = less effect of the substance).
human ether-à-go-go-related gene (hERG) potassium channel, sequence (Q12809 whole entry, looked up): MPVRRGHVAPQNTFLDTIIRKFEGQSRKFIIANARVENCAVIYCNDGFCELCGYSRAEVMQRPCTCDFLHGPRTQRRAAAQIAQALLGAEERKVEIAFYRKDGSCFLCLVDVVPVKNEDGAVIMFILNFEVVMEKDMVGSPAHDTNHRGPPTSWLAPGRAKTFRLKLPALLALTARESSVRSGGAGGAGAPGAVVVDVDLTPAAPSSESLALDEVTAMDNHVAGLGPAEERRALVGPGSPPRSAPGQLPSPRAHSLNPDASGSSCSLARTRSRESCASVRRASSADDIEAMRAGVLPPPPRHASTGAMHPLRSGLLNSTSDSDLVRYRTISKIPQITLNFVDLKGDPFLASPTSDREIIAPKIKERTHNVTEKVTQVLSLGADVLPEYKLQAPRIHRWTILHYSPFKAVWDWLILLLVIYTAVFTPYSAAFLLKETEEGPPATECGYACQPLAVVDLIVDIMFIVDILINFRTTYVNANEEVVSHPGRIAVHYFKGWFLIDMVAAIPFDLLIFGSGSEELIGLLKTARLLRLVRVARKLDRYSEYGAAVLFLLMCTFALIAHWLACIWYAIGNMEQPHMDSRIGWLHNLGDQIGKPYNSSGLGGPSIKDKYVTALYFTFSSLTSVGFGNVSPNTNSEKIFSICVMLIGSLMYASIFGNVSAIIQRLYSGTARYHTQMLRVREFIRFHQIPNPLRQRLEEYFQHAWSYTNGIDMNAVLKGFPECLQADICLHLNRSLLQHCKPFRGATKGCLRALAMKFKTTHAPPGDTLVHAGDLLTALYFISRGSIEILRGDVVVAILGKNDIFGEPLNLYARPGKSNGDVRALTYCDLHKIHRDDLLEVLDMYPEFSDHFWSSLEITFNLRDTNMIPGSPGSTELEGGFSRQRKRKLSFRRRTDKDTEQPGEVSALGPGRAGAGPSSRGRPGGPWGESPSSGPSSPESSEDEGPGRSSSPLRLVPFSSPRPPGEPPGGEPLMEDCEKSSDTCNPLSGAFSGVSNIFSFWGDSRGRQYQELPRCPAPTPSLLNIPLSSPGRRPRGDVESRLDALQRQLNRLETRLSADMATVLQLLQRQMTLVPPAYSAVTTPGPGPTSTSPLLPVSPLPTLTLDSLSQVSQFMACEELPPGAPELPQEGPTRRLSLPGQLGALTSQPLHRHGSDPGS
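Also: peak tail current of the secondary pulse compared with the same well before compound.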

SMILES | hERG current change (%, negative = inhibition) at 10uM [%]
CN(C)CCCO/N=C(\c1ccccc1)c1ccncc1.O=C([O-])C(=O)[O-] | 5.25
OCCNc1nc(C2CC2)nc2c1nnn2Cc1ccccc1Cl | -0.392
N#CCCSCc1ccc(OCC(=O)O)cc1 | -1.48
CCCn1c2ccc(F)cc2c2nnc(SCCN3CCCCC3)nc21 | -64.2
O=C1CCC(C(=O)N(CCO)Cc2ccccc2)CN1CC1CCCCC1 (stereo not drawn) | 11.7
Cl.c1ccc(CCn2nnnc2C(c2cccs2)N2CCN(Cc3ccc4c(c3)OCO4)CC2)cc1 (stereo not drawn) | -24.1
CCCCn1c(C)cc(/C=C(\C#N)C(=O)O)c1C | -80
COc1ccc(CCn2c(C3CCCCC3)nc3c(c(=O)c4ccccc4n3C)c2=O)cc1OC | -8.08
O=C(CCCSc1nc2ccccc2[nH]1)NCc1ccccc1 | -23.9
O=C(NCCCn1ccnc1)/C(=C\c1cccs1)NC(=O)c1cccs1 | -62
COCCn1c(SCC(=O)Nc2ccc3c(c2)CCC3)nc2ccccc2c1=O | 4.46
COc1ccc(Nc2c(-c3ccc(C)cc3)nc3cnccn23)cc1 | -24.5
Cc1cc(C(F)(F)F)c2sc(N)nc2n1 | 5.61
O=C(Nc1ccc(Cl)cc1C(F)(F)F)C(Sc1cccc[n+]1[O-])c1ccccc1 (stereo not drawn) | -81.3
COc1ccc(C2C=C(c3ccccc3)Nc3nc(CCCO)nn32)cc1 (stereo not drawn) | -51.8
Cc1cccc(/C=C2/Sc3ccc(C(=O)NCCN4CCCC4)cc3NC2=O)c1 | -54.7
Cc1ccc(/C=C2\SC(=S)N(CCC(=O)NNC(=O)c3cccnc3)C2=O)cc1 | 1.06
CSc1ccccc1OCc1cc(C(=O)N2CCC(Oc3cccnc3)CC2)no1 | -37.4
Cc1c(Cl)cccc1N1C(=O)C2ON(c3ccccc3)C(c3cccnc3)C2C1=O (stereo not drawn) | 4.12
CCOC(=O)C1CCCN(C(=O)c2ccc(Cl)c(S(=O)(=O)N3CCCCCC3)c2)C1 (stereo not drawn) | -70.7
Cc1ccc(-c2c(NC(=O)c3ccco3)oc3ccccc3c2=O)cc1 | 10.1

SMILES | hERG current change (%, negative = inhibition) at 10uM [%]
Cl.Fc1ccc(C(OCCN2CCCC2)c2ccc(Br)cc2)cc1 (stereo not drawn) | -75.8
Cc1cccn2c(=O)c3cc(S(=O)(=O)c4ccccc4)c(=N)n(Cc4ccco4)c3nc12 | -0.654
Cc1ccc(-c2nc(CSCC(=O)N3CCN(c4ccccn4)CC3)c(C)o2)cc1 | -25
Cc1nc2ccccc2n1CCN1CCOCC1.Cl | 23.3
Cc1ccccc1N(CC(=O)NCC1CCCO1)C(=O)C1(C)CC(=O)N=C2C=CC=CN21 (stereo not drawn) | -1.4
O=C(Nc1ccc(S(=O)(=O)NCc2ccco2)cc1)c1ccc(F)cc1 | -4.23
CCCCOC(=O)CSc1nnc(-c2cc(OC)c(OC)c(OC)c2)o1 | -11.9
COc1ccc(OCCn2c(=O)sc3ccccc32)cc1 | -8.81
COc1cc2nc(C3CCC3)n(NC(=O)C(OC(C)=O)c3ccccc3)c(=O)c2cc1OC (stereo not drawn) | 9.45
CCCCn1c2c(c(=N)c3ccccc31)CCC2.I | -50.3
COc1ccc(CN2CCN(C(=O)c3cccc4ccccc34)CC2)c(OC)c1OC.O=C(O)C(=O)O | 11.9
CCc1cccc(C)c1NC(=S)NCC(c1cccnc1)N1CCOCC1 (stereo not drawn) | -14.3
COC(=O)c1ccc(OC(C)C(=O)c2ccc(C)cc2)cc1 (stereo not drawn) | -21.5
CCOC(=O)c1c(S(=O)(=O)NCc2cccs2)c(C)n(C)c1C | -12.1
CC1=C(C(=O)OCc2ccccc2)C(c2ccc(C)o2)C2=C(CCCC2=O)N1 (stereo not drawn) | -23.7
CN1C(=O)/C(=C2\SC(=S)N(C(CCC(=O)O)C(=O)O)C2=O)c2ccccc21 (stereo not drawn) | 13
O=C(Nc1ccc2ccccc2c1)N1CCN(c2ncccc2C(F)(F)F)CC1 | -7.58
O=S(=O)(c1ccc(F)cc1)c1nc(-c2ccccc2F)oc1N1CCCCC1 | -20
COc1ccc(-c2csc3ncnc(N4CCN(CCO)CC4)c23)cc1 | -1.12
O=C(Cn1c(NCCO)nc2ccccc21)NCCc1ccc(F)cc1 | 10.6
O=C(CN1CCN(Cc2ccc(F)cc2)CC1)NCc1ccccc1 | -27.5
